# The source made the active and inactive calls. The calls were made as follows: active = hit-call score of the fitted dose curve at least 0.9, where 1 is the maximum; inactive = score below 0.9.
# Biological target: Hepatocyte nuclear factor 6 (Homo sapiens) (UniProt Q9UBC0)
# Experiment: ATG_HNF6_CIS: Attagene CIS-FACTORIAL HepG2 Assay for human Hepatocyte Nuclear Factor 6 (HNF6) (AID 2282952)
# Settings: HepG2 Attagene cis-factorial HNF6 reporter transcription; actives raise or lower the signal
# Protocol: ATG_CIS is a cell-based, multiplexed-readout assay that uses HepG2, a human liver cell line, with measurements taken at 24 hours after chemical dosing in a 24-well plate.ATG_HNF6_CIS is one of 52 assay component(s) measured or calculated from the ATG_CIS assay. It is designed to make measurements of mRNA induction, a form of inducible reporter, as detected with fluorescence intensity signals by Reverse transcription polymerase chain reaction (RT-PCR) and Capillary electrophoresis technology.Data from the assay component ATG_HNF6_CIS was analyzed into 1 assay endpoint. This assay endpoint, ATG_HNF6_CIS, was analyzed with bidirectional fitting relative to DMSO as the negative control and baseline of activity. Using a type of inducible reporter, measures of mRNA for gain or loss-of-signal activity can be used to understand the reporter gene at the transcription factor-level as they relate to the gene ONECUT1. Furthermore, this assay endpoint can be referred to as a primary readout, because this assay has produced multiple assay endpoints where this one serves a reporter gene function. To generalize the intended target to other relatable targets, this assay endpoint is annotated to the dna binding intended target family, where the subfamily is homeobox protein.
# Human liver HepG2 cells are transiently transfected with multiple reporter transcription units (MRTUs) in 6-well plates using FuGene 6 reagent (Roche; 3 ml FuGene/1 mg DNA). The MRTU constructs are regulated by a cis-regulating element (promoter). […] A major difference between the CIS and TRANS system is that in CIS activities of endogenous TFs are measured, whereas the TRANS assay evaluates changes in activities of exogenous, chimeric NR-Gal4 proteins. […] At the end of 24 hour incubation, total RNA was isolated using TriZol reagent (Invitrogen). The isolated RNA is then reverse-transcribed using oligo(dT) primer and Mo-MLV reverse transcriptase (Invitrogen) with DNAse I (Ambion) treatment for 30 min. The one-tenth of the produced cDNA was amplified by PCR using Taq DNA polymerase (Invitrogen) and two reporter sequence-specific primers. The PCR products were fluorescently labeled by primer extension with 6-arboxyfluorescein (6-FAM) 5'-labeled reporter sequence-specific primer (2 min at 95 C, 20 s at 68 C and 10 min at 72 C) and these products were digested with 5U of HpaI (New England Biolabs) for 2h at 37 C. The fragments were purified using Qiaquick PCR columns (Qiagen), analyzed on an ABI 3130xL genetic analyzer (Applied Biosystems) with peak positions identified by using a set of X-rhodamine (ROX)-labeled MapMarker1000 molecular weight standards (BioVentures). The raw capillary electrophoresis data was processed using Attagraph software (Attagene).
# Sequence of Hepatocyte nuclear factor 6 (Homo sapiens) (Q9UBC0 whole entry, looked up): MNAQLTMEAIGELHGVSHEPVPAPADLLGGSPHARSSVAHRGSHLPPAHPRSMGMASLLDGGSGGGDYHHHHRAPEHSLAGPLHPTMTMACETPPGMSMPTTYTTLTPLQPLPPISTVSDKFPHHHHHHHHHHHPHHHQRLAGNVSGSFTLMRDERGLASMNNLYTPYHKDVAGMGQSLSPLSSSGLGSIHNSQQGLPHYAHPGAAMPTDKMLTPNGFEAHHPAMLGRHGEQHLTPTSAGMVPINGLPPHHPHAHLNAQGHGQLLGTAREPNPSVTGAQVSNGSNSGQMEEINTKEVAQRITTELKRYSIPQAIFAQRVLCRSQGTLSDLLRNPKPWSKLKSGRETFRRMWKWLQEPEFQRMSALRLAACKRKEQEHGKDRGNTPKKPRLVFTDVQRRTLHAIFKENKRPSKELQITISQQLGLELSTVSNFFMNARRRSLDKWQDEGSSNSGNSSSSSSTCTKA
SMILES,outcome,AC50
CCCCOP(=O)(O)OCCCC,inactive,
CN(C)C(=O)C(c1ccccc1)c1ccccc1,inactive,
NNc1ccccc1,inactive,
BrCBr,inactive,
CCC(C)c1cc(C(C)(C)C)cc(-n2nc3ccccc3n2)c1O (stereo not given),inactive,
CCCCCCCCCCCCCCCC[N+](C)(C)C,,100 µM (active)
CC1(C)[C@H](C(=O)O[C@H](C#N)c2cccc(Oc3ccccc3)c2)[C@@H]1C=C(Br)Br,inactive,
CCC(Br)(CC)C(=O)NC(N)=O,inactive,
CCCCOC(=O)CCC(=O)OCCCC,inactive,
O=P(O)(Oc1ccccc1)Oc1ccccc1,inactive,
CCc1cc(C)cc(CC)c1-c1c(OC(=O)C(C)(C)C)n2n(c1=O)CCOCC2,inactive,
O=P1(NCCCl)OCCCN1CCCl (stereo not given),inactive,
O=C(NC(=O)c1c(F)cccc1F)Nc1ccc(Oc2ccc(C(F)(F)F)cc2Cl)cc1F,inactive,
CNC(=O)Oc1cc(C)c(SC)c(C)c1,inactive,
COCC(=O)N(c1c(C)cccc1C)N1CCOC1=O,inactive,
CC(C)[C@@H](C(=O)O[C@@H](C#N)c1cccc(Oc2ccccc2)c1)c1ccc(Cl)cc1,inactive,
CC(O)CN(CC(C)O)CC(C)O (stereo not given),inactive,
CCOP(=O)(OCC)OCC,inactive,
O=C(O)C(Br)Br,inactive,
CC(=O)c1cc2c(cc1C)C(C)(C)C(C)CC2(C)C (stereo not given),,171 µM (active)

SMILES,outcome,AC50
ClCC(Cl)Cl,inactive,
COC(C)(C)CCC[C@H](C)C/C=C/C(C)=C/C(=O)OC(C)C,inactive,
C#CC1(O)CCCCC1,inactive,
C=CC(=O)OCCCCOC(=O)C=C,inactive,
C[N+](=O)[O-],inactive,
O=C1C=CC(=O)C=C1,inactive,
CC(C)(c1cc(Cl)c(O)c(Cl)c1)c1cc(Cl)c(O)c(Cl)c1,inactive,
CC(C)(C)C(O)C(Oc1ccc(-c2ccccc2)cc1)n1cncn1 (stereo not given),inactive,
Cc1ccccc1CCl,inactive,
SCc1ccco1,inactive,
CCOC(=O)N(C)N=O,inactive,
CCOP(=O)(OCC)Oc1ccc([N+](=O)[O-])cc1,inactive,
C[C@]12CC[C@H](O)C[C@H]1CC[C@@H]1[C@@H]2C[C@@H](O)[C@]2(C)[C@@H](C3=CC(=O)OC3)CC[C@]12O,,5.31 µM (active)
O=S(=O)(O)O,inactive,
Nc1cc(Cl)cc(Cl)c1,inactive,
C=Cc1cccc(CCl)c1,inactive,
CCC1CCC(=O)O1 (stereo not given),inactive,
N#CCNCC#N,inactive,
COc1ncc(F)c2nc(S(=O)(=O)Nc3c(F)cccc3F)nn12,inactive,
COc1ccc(CO)cc1,inactive,
